Source: PubChem
TGFb SMAD3 inh: blocks TGF-b signaling; actives 1.2% (n = 410,000); AID 588855; HepG2 CAGA-GFP TGF-b/SMAD3 reporter, GFP fluorescence, 18 h; TGF-beta stimulated, 500 pg/mL final; Potency, µM (series often up to 46.1 µM), inactives show top-dose activity, negative = inhibition, most hits filed as inhibitors; note: potency is the fitted concentration of half-maximal effect; % is set by controls: 0 for no effect and ±100 for the full control effect; nearly all actives have a fitted effect of over 65% in size
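GFP signal (ex488/em500-530) from TGF-beta-stimulated HEPG2 CAGA-GFP cells, 500 pg/mL final, 18 h at 37 degrees C in DMEM plus 1% FBS, normalized to unstimulated and DMSO-stimulated controls.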
ASM inhibitor: inhibitors of human secretory acid sphingomyelinase. placental ASM, HMU-PC fluorogenic substrate, 60 min. Potency, µM (top dose mostly 57.5 µM), for the others: top-dose activity change, negative = inhibition, usual class: inhibitors. actives 0.006% (n = 340,000); note: potency is the fitted concentration of half-maximal effect
Target sequence (P17405 47-631 limits assumed): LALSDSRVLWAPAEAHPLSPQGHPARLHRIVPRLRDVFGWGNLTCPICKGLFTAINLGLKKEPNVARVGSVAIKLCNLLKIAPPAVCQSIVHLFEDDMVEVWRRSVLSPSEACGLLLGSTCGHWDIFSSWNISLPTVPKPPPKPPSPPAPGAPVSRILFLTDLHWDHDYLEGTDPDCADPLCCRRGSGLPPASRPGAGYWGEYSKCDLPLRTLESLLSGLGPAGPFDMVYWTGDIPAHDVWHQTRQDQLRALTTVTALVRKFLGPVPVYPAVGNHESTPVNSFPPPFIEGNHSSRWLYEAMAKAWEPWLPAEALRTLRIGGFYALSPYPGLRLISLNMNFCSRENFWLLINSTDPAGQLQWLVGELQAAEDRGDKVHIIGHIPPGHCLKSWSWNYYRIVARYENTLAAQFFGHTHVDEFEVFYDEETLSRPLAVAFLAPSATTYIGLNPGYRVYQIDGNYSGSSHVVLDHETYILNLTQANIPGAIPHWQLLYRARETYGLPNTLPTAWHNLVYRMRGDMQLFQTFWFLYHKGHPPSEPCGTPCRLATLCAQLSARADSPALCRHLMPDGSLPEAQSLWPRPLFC
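Fluorescence read-out (Ex 386 nm, Em 447 nm) after stopping the reaction at pH 10. Enzyme: ASM from human placenta; substrate HMU-PC0, 9 uM final; 60 min, 37 °C. Compound preincubation 10 min, ambient temperature.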
IL-1B inflam inh: inhibitors of inflammasome signaling (IL-1 beta secretion); activity change, % at 57.5 µM; actives 4.7% (n = 360,000); THP-1 LPS/ATP IL-1B secretion, AlphaLISA, 16 h; hits give low values; in the data active = activity change below about -50%; inconclusive = mostly about -30% to -49%; note: % is set by controls: 0 for no effect and ±100 for the full control effect
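THP-1 cells pretreated 1 hr with compounds (up to 57.5 uM final), then stimulated with LPS (250 ng/mL final) plus ATP (1.25 mM final); secreted IL-1B measured by AlphaLISA after 16 hr, decreased signal indicating inhibition.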
DT40 TDP1 no CPT: qHTS for Inhibitors of human tyrosyl-DNA phosphodiesterase 1 (TDP1): qHTS in cells in absence of CPT; DT40 Tdp1-/- hTDP1 cells, no CPT, ATP luminescence, 48 h; Potency, µM (series often up to 46.2 µM), for inactives: top-dose activity change, negative = growth inhibition, hits mostly inhibitors; actives 15% (n = 420,000); note: potency is the fitted concentration of half-maximal effect; % is set by controls: 0 for no effect and ±100 for the full control effect; nearly all actives have a fitted effect of over 55% in size
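Growth kinetics read by CellTiter-Glo luminescence after ≥48 hr at 37 °C. Cells: DT40 Tdp1-/- stably carrying human TDP1, 400 per well, compound exposure in the absence of CPT (DMSO vehicle).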
HepG2 tox: HepG2 cytotoxicity, counter-screen for TGF-b inhibitors; Potency, µM (top dose mostly 46.1 µM), without a hit: at the top dose activity change, negative = cytotoxicity, usual class: cytotoxic; HepG2 CAGA-GFP viability, ATP luminescence, 18 h; actives 0.76% (n = 410,000); note: potency is the fitted concentration of half-maximal effect
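HepG2 CAGA-GFP cells (1000/well, DMEM with 1% FBS) received compound, then TGF-beta at 500 pg/mL final, and were incubated 18 hours at 37 degrees C. Viability was read by CellTiter-Glo luminescence. Media-only wells were set as complete cell-killing and DMSO as no toxicity.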
TDP1 cell CPT: DT40-hTDP1 cell growth loss with CPT. chicken DT40 Tdp1-/-;hTDP1 cells + 20 nM CPT, ATP luminescence, 48 h. Potency, µM (series often up to 46.2 µM), for the others: at the highest dose activity change, negative = growth inhibition, usual class: inhibitors. actives 12% (n = 420,000). AID 686979; note: potency is the fitted concentration of half-maximal effect; % is set by controls: 0 for no effect and ±100 for the full control effect; nearly all actives have a fitted effect of over 55% in size
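Chicken DT40 Tdp1-/- cells stably complemented with human TDP1 were seeded at 400 cells/well in medium containing 20 nM camptothecin, exposed to pin-transferred compounds, and grown at 37 °C for at least 48 hr. Viability was read as ATP luminescence.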
* = called active by the depositor; ? = inconclusive; nt = not tested or not shown. Rows were chosen to be rich in hits. Some 19% of all compounds tested hit in one or more screens of this group. Unless noted, calls come from the whole dose curve; as a rule, active = well fitted curve in the direction sought with a large enough effect; inconclusive = small, poorly fitted or top-dose-only effect, or another doubt; inactive = no such curve, though single readings can be large; an effect the other way counts as inactive or inconclusive.

SMILES	TGFb SMAD3 inh	ASM inhibitor	IL-1B inflam inh	DT40 TDP1 no CPT	HepG2 tox	TDP1 cell CPT
CC(C)N(Cc1ccccc1)C(=O)COC(=O)C1CCCCC1	21%	3%	6	-5%	-1%	5%
COc1cccc(CNC(=O)c2ccc3c(c2)c(C)c(C)n3Cc2ccccc2)c1	-22%	nt	nt	18µM*	-65%	16µM*
COc1cccc2cc(C(=O)NCc3ccco3)c(=Nc3ccc(C(=O)O)cc3)oc12	-14%	-4%	-85*	16µM*	-3%	?
O=Cc1cn(CC(O)Cn2cc(C=O)c3ccccc32)c2ccccc12	11%	-3%	29	4%	28%	1%
O=C(CN(C(=O)c1csnn1)c1ccc(F)c(Cl)c1)NC1CCCC1	12%	0%	4	-16%	13%	0%
O=C(NNc1nc2c(F)cccc2s1)c1ccc(F)cc1	-26%	3%	-11	?	-21%	?
Cc1c(CN2CCN(CC(C)C)C(CCO)C2)[nH]c2ccc(Cl)cc12 (stereo not given)	-21%	1%	-14	?	-29%	-3%
O=C(Cn1nnc(-c2ccc(CN3CCOCC3)cc2)n1)N1CCCc2ccccc21	3%	-1%	23	?	-16%	?
Cc1sc2nc(CSCC(=O)Nc3ccc(Cl)cc3F)[nH]c(=O)c2c1C	4%	0%	-4	-4%	-14%	3%
Cc1nc2c(sc3nc(N4CCOCC4)c4c(c32)CC(C)(C)OC4)c(-c2ccccc2)c1C(=O)O	?	61%	-10	?	-34%	26µM*
CCOC(=O)c1[nH]c2ccccc2c1NC(=O)c1ccccc1F	-11%	nt	nt	?	-16%	?
CSCc1cc(N(C)c2ccccc2)nc(-c2ccccn2)n1	0%	0%	18	4.6µM*	2%	2.9µM*
COc1ccc(N2CCN(C(=O)C3CCCN(c4ncnc5c4nc4n5CCCCC4)C3)CC2)cc1 (stereo not given)	-16%	-3%	-2	16µM*	-35%	21µM*
CC(C)CCN1C(N(C)C)=NC[C@@H]1C	8%	-3%	-15	5%	-23%	9%
Cc1c(NC(=O)Nc2ccc(Cl)c(Cl)c2)sc(=S)n1C	?	-8%	-97*	?	-11%	26µM*
Cc1cccn2c(=O)c(/C=C(\C#N)C(N)=O)c(N3CCN(Cc4ccc5c(c4)OCO5)CC3)nc12	-1%	33%	-51*	?	-28%	?
O=C(OCc1cn([C@H]2CN(C(=O)C3CCCCC3)[C@@H](c3ccc(Cl)cc3)C[C@@H]2O)nn1)c1ccccc1	?	nt	-20	21µM*	-40%	?
CSc1ncnc2c1ncn2CCCN[C@H](C)c1cccc2ccccc12	-5%	nt	-14	?	-30%	-28%
Cc1cccc(Nc2nnc(SCC(=O)c3c(N)n(C4CC4)c(=O)[nH]c3=O)s2)c1	14%	-5%	39	?	-6%	-17%
Cc1ccccc1N1C(=O)C(Cc2ccc(F)cc2)S/C1=C(\C#N)C(N)=O (stereo not given)	25%	5%	nt	-9%	1%	-14%
O=C(NC(=S)N1CCN(c2ccccc2)CC1)c1ccc(S(=O)(=O)N2CCOCC2)cc1	-12%	-1%	-10	?	0%	?
CC(Oc1ccccc1F)C(=O)NNC(=O)Cc1ccc(S(=O)(=O)N2CCOCC2)s1 (stereo not given)	-11%	2%	1	-1%	1%	?
Cc1ccc(SCc2c(-c3ccccc3)nn(C)c2Cl)cc1	6%	-10%	7	16µM*	-29%	?
CCN(C[C@H]1N[C@@](Cc2ccccc2)(C(=O)OC)[C@H]2C(=O)N(Cc3ccccc3)C(=O)[C@@H]12)S(=O)(=O)c1ccc(OC)cc1	-12%	-1%	7	?	0%	?
CCOc1ccc(-c2cc(-c3nc(-c4cc(OC)c(OC)c(OC)c4)no3)[nH]n2)cc1Cl	-3%	nt	nt	3.3µM*	-13%	5.8µM*
SMILES	TGFb SMAD3 inh	ASM inhibitor	IL-1B inflam inh	DT40 TDP1 no CPT	HepG2 tox	TDP1 cell CPT
COc1ccc2c(c1)OC[C@H]1[C@H]2N2C(=O)c3cc(OC)ccc3NC(=O)[C@@]2(C)[C@H]1c1ccccc1	-5%	?	0	?	-17%	?
Cc1nc(-c2cccc(S(=O)(=O)N3CCCC(C)C3)c2)cs1 (stereo not given)	-15%	-6%	-16	?	-31%	15µM*
Cc1ccc(CNC(=O)C2CCCCN2S(=O)(=O)c2ccc(F)cc2)cc1 (stereo not given)	-11%	nt	nt	26µM*	-27%	13µM*
CC(C)Sc1cc(N2CCOCC2)nc(-c2ccccc2)n1	-17%	nt	?	16µM*	-38%	23µM*
CC1(C(=O)NCc2ccco2)CCN1C(=O)C1(c2ccccc2)CC1 (stereo not given)	-5%	nt	-107*	5.2µM*	-8%	4.6µM*
COc1cccc(CNS(=O)(=O)c2ccc3[nH]c4c(c3c2)CCCCC4)c1	?	nt	nt	nt	22µM*	nt
COc1cccc(Nc2nc(C)nc3c2oc2ccccc23)c1	37%	-4%	-6	21µM*	-4%	?
COc1cc(OC)c(NC(=O)Cn2nc(C)n3cccc3c2=O)cc1Cl	49%	nt	nt	3%	1%	1%
COc1ccc(-c2nnn(CC(=O)N(CC(=O)NCCC(C)C)Cc3cccs3)n2)cc1OC	0%	-2%	19	?	-2%	?
O=C(NC1CC1)C1CC(=O)N(c2cccc(Cl)c2)C1 (stereo not given)	-1%	4%	0	21%	0%	-13%
O=C(COc1cccc2cccnc12)N/N=C/c1cccn1-c1ccc(F)cc1	-2%	-15%	-89*	?	-24%	?
COc1ccccc1Nc1cc(C)nc2nc(-c3ccccc3)nn12	0%	nt	nt	?	-2%	16µM*
CC(C)(C)c1cc(NC(=O)CCl)n(-c2ccccc2)n1	-8%	-1%	-93*	21µM*	9%	?
Clc1cccc(Nc2ncnc3c2cnn3-c2ccccc2)c1	?	-24%	-11	?	-50%	?
CN1CCN(c2nc(N3CCN(c4ccccc4)CC3)ncc2F)CC1	-27%	1%	-71*	?	-19%	?
COc1ccc(C2(C(=O)NCC3Cc4cccc(-c5nc(C)cnc5C)c4O3)CCCC2)cc1 (stereo not given)	nt	nt	nt	-22%	nt	?
